# According to ChEMBL document CHEMBL1961873, “Compounds: GSK PKIS; Assays: Nanosyn kinase panel” (2012):
# How the values were obtained:
# [1] = molecular target: Death-associated protein kinase 1 (Homo sapiens) (UniProt P53355); settings: at 1 µM;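 further: each value is a mean inhibition figure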
# [2] = molecular target: T1, Serine/threonine-protein kinase DCLK2 (Homo sapiens) (UniProt Q8N568); settings: at 0.1 µM
# T1 sequence (whole entry): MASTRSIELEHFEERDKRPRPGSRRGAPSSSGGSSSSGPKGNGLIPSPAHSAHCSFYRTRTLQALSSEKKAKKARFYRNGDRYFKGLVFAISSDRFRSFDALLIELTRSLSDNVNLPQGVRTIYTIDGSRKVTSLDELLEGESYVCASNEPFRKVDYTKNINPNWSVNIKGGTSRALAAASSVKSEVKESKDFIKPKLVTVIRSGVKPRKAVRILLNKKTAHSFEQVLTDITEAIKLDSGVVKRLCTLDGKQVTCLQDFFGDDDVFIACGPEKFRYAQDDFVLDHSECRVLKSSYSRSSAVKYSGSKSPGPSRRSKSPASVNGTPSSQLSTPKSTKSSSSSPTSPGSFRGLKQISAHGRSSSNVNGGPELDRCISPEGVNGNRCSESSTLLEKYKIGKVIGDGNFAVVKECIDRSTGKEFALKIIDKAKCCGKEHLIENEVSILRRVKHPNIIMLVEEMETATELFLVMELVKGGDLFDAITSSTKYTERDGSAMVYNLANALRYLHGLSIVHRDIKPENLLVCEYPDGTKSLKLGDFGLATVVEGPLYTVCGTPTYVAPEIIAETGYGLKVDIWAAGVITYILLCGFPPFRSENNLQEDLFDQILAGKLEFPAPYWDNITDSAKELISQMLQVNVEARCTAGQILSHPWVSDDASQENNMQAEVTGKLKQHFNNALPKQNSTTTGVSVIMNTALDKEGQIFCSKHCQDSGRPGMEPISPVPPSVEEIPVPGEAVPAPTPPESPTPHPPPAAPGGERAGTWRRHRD
# [3] = molecular target: T1, Serine/threonine-protein kinase DCLK2 (Homo sapiens); settings: at 1 µM
# [4] = molecular target: MAP kinase-activated protein kinase 2 (Homo sapiens) (UniProt P49137); settings: at 0.1 µM
# [5] = molecular target: MAP kinase-activated protein kinase 2 (Homo sapiens) (UniProt P49137); settings: at 1 µM
# [6] = molecular target: MAP kinase-activated protein kinase 3 (Homo sapiens) (UniProt Q16644); settings: at 0.1 µM
# Chain of MAP kinase-activated protein kinase 3 (Homo sapiens) (Q16644 whole entry, looked up): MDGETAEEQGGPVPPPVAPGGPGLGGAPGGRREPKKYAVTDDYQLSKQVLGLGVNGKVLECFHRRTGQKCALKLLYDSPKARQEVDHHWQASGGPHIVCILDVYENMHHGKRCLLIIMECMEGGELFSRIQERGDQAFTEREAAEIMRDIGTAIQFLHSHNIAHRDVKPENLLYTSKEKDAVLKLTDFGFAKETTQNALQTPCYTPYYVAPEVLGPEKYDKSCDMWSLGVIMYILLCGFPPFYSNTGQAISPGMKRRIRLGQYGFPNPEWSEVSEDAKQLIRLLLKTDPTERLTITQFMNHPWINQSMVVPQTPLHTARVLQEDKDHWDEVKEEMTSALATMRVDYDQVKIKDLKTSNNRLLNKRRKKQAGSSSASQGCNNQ
# [7] = molecular target: MAP kinase-activated protein kinase 3 (Homo sapiens) (UniProt Q16644); settings: at 1 µM
# [8] = molecular target: Serine/threonine-protein kinase MARK1 (Homo sapiens) (UniProt Q9P0L2); settings: at 0.1 µM
# Chain of Serine/threonine-protein kinase MARK1 (Homo sapiens) (Q9P0L2 whole entry, looked up): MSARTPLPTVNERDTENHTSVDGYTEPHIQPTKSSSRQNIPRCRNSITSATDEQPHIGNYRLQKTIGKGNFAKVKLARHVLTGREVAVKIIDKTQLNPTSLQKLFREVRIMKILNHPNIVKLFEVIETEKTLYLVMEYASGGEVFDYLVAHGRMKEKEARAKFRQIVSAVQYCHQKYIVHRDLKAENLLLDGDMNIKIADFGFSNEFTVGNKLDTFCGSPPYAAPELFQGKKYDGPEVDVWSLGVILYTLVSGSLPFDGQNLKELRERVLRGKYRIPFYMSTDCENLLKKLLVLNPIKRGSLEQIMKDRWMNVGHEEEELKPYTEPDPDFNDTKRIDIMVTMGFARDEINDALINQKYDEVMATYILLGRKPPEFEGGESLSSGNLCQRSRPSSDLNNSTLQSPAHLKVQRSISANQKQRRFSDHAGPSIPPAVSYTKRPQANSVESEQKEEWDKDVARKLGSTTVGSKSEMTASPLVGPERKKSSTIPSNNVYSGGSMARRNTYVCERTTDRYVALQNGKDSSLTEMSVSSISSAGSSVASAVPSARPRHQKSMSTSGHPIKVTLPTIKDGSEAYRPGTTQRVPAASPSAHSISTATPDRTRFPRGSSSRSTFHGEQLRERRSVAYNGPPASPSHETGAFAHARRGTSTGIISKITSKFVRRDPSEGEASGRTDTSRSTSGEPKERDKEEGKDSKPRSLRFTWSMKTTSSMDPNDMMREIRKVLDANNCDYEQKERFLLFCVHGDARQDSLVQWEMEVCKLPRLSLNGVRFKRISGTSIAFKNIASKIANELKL
# [9] = molecular target: Serine/threonine-protein kinase MARK1 (Homo sapiens) (UniProt Q9P0L2); settings: at 1 µM
# [10] = molecular target: MAP/microtubule affinity-regulating kinase 3 (Homo sapiens) (UniProt P27448); settings: at 0.1 µM
# Chain of MAP/microtubule affinity-regulating kinase 3 (Homo sapiens) (P27448 whole entry, looked up): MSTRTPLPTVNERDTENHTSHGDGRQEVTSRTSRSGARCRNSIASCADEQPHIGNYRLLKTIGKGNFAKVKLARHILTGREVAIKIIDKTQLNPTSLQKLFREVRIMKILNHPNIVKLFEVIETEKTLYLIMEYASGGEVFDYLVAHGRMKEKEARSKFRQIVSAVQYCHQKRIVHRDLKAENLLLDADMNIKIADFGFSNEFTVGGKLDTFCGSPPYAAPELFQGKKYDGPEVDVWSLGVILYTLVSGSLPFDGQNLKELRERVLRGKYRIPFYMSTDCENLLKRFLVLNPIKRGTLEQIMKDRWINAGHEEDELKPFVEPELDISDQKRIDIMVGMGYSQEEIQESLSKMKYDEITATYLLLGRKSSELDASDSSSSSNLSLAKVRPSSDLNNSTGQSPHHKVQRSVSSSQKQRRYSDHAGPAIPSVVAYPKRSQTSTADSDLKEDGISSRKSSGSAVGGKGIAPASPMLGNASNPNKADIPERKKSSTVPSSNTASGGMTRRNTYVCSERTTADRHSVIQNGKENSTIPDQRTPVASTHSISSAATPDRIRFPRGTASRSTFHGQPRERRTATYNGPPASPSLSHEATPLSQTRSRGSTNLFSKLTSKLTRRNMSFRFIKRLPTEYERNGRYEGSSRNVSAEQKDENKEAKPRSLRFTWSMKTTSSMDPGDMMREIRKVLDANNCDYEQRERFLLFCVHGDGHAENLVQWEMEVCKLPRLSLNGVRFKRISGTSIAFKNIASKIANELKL
# [11] = molecular target: MAP/microtubule affinity-regulating kinase 3 (Homo sapiens) (UniProt P27448); settings: at 1 µM
# [12] = molecular target: T2, MAP/microtubule affinity-regulating kinase 4 (Homo sapiens) (UniProt Q96L34); settings: at 0.1 µM
# T2 sequence (whole entry): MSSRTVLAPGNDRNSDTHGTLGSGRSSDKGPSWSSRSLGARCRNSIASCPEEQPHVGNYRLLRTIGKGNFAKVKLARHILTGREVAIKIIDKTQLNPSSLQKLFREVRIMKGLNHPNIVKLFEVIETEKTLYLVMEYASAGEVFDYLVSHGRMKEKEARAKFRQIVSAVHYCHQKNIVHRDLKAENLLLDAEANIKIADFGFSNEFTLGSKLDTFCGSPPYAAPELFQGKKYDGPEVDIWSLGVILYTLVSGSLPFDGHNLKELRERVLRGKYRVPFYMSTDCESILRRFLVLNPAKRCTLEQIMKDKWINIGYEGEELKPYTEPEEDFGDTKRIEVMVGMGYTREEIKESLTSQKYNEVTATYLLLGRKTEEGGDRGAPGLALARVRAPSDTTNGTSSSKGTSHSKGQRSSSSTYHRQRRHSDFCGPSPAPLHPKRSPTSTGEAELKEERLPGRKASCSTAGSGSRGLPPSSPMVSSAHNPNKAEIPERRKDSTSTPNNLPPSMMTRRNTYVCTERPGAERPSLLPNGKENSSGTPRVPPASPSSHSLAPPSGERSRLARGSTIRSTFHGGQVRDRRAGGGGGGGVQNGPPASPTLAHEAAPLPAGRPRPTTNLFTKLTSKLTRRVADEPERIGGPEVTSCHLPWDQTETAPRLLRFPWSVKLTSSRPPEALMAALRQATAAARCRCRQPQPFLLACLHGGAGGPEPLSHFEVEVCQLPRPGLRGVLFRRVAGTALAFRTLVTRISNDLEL
# [13] = molecular target: T2, MAP/microtubule affinity-regulating kinase 4 (Homo sapiens); settings: at 1 µM
# [14] = molecular target: Maternal embryonic leucine zipper kinase (Homo sapiens) (UniProt Q14680); settings: at 0.1 µM
# Chain of Maternal embryonic leucine zipper kinase (Homo sapiens) (Q14680 whole entry, looked up): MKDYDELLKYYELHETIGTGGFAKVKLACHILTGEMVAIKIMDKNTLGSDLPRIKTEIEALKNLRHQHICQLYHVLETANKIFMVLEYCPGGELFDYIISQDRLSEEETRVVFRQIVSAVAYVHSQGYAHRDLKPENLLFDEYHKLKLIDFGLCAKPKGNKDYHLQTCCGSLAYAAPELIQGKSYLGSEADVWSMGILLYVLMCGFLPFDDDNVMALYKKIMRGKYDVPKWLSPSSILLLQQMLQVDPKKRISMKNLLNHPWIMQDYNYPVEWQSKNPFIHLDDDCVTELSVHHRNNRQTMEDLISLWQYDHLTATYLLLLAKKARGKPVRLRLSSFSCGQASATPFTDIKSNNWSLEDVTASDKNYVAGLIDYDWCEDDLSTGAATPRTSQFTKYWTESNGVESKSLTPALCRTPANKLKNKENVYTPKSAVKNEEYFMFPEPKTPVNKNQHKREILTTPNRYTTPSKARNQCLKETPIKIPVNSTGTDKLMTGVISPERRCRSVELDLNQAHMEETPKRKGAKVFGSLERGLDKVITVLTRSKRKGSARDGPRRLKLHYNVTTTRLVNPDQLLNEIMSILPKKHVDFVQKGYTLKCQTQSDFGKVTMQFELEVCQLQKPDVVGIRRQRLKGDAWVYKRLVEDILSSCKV
# [15] = molecular target: Maternal embryonic leucine zipper kinase (Homo sapiens) (UniProt Q14680); settings: at 1 µM
# [16] = molecular target: MAP kinase-interacting serine/threonine-protein kinase 1 (Homo sapiens) (UniProt Q9BUB5); settings: at 0.1 µM
# [17] = molecular target: MAP kinase-interacting serine/threonine-protein kinase 1 (Homo sapiens) (UniProt Q9BUB5); settings: at 1 µM
# [18] = molecular target: MAP kinase-interacting serine/threonine-protein kinase 2 (Homo sapiens) (UniProt Q9HBH9); settings: at 0.1 µM
# [19] = molecular target: MAP kinase-interacting serine/threonine-protein kinase 2 (Homo sapiens) (UniProt Q9HBH9); settings: at 1 µM
# [20] = molecular target: Serine/threonine-protein kinase MARK2 (Homo sapiens) (UniProt Q7KZI7); settings: at 0.1 µM;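 further: mean percent inhibition of PAR-1Balpha kinase activity, reported from the GSK PKIS screen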
# Chain of Serine/threonine-protein kinase MARK2 (Homo sapiens) (Q7KZI7 whole entry): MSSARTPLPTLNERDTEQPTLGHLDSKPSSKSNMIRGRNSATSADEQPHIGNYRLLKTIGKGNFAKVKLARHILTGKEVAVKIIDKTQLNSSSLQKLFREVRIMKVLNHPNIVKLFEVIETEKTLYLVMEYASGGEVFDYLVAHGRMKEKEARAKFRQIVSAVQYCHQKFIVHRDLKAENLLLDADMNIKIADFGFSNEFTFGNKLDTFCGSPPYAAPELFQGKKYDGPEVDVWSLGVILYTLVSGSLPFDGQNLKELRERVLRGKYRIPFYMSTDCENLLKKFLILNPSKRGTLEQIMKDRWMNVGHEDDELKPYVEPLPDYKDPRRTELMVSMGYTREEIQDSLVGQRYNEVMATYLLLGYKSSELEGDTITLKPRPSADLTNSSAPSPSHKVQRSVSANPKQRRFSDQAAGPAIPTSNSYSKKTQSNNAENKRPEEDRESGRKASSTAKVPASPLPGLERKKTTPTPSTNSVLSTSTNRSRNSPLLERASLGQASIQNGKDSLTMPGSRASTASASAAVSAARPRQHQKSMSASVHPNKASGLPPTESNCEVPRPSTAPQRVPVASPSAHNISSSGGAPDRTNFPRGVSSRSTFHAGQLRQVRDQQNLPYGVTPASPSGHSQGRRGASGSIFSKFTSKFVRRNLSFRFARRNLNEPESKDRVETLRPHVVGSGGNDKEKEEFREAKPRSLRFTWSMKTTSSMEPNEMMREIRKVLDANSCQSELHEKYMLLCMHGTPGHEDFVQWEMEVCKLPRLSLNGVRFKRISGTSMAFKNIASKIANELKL
# Chain of Death-associated protein kinase 1 (Homo sapiens) (P53355 whole entry, looked up): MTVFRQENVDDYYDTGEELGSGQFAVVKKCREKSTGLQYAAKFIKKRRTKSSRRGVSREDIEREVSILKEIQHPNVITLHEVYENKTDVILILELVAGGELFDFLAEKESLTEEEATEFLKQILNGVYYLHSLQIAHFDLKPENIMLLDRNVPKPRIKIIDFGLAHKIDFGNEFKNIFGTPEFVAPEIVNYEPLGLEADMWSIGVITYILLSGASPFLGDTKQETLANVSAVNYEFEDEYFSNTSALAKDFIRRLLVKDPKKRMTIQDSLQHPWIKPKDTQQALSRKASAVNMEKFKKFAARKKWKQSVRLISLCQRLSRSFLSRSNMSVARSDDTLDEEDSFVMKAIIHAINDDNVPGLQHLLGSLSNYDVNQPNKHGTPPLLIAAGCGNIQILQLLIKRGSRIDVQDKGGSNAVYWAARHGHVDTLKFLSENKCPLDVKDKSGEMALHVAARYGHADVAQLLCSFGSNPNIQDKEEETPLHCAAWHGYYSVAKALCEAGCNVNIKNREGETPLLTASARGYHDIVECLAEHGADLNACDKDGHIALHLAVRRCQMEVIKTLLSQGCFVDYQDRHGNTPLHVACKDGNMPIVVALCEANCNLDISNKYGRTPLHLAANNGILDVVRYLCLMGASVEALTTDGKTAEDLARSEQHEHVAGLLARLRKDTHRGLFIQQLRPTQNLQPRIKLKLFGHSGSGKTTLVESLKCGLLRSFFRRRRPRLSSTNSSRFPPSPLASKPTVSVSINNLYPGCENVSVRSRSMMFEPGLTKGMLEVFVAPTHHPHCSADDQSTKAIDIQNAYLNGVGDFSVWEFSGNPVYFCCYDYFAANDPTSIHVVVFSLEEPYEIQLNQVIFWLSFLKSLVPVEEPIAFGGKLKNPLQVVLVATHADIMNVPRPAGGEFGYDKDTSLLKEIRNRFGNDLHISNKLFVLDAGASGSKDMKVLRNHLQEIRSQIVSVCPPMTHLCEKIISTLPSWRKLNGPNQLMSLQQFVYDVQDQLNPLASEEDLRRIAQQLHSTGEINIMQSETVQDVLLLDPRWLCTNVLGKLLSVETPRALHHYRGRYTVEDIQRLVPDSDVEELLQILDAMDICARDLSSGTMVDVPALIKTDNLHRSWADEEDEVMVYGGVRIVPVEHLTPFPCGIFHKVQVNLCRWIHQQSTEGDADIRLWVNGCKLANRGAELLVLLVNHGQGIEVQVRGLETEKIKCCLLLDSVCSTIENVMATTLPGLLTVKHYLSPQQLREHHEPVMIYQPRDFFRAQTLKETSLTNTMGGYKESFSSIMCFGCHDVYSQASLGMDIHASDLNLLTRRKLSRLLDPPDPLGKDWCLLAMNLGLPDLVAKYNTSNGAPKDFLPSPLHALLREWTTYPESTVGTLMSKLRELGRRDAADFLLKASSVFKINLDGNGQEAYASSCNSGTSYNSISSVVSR
Compound,inhibition [1],inhibition [2],inhibition [3],inhibition [4],inhibition [5],inhibition [6],inhibition [7],inhibition [8],inhibition [9],inhibition [10],inhibition [11],inhibition [12],inhibition [13],inhibition [14],inhibition [15],inhibition [16],inhibition [17],inhibition [18],inhibition [19],inhibition [20]
COc1ccc2ncnc(Nc3ccc(OCc4ccccc4)cc3)c2c1,3.26%,-5.53%,-8.44%,1.42%,-2.28%,2.72%,4.71%,1.85%,3.7%,1.64%,3.15%,0.07%,-0.37%,-0.28%,2.03%,2.24%,7.43%,1.39%,11.3%,0.5%
NC(=O)c1cccc(Nc2nccc(Nc3cccc(F)c3)n2)c1,-2.63%,-0.56%,0.44%,0.22%,0.05%,1.51%,1.85%,0.81%,2.94%,1.98%,2.35%,0.72%,3.28%,-2.04%,2.88%,1.05%,3.91%,0.26%,8.7%,-1.24%
CN(C)C(=O)O[C@@H]1CN[C@@H](C#Cc2cc3ncnc(Nc4ccc(OCc5cccc(F)c5)c(Cl)c4)c3s2)C1,1.85%,1.22%,0.53%,-2.43%,-0.13%,2.61%,3.12%,0.76%,0.76%,2.16%,-0.12%,0.74%,1.37%,-0.39%,3.35%,0.76%,3.62%,0.4%,5.87%,0.66%
Cc1ccc2c(-c3ccnc(Nc4ccc5c(c4)OCCO5)n3)c(-c3ccc(C(F)(F)F)cc3)nn2n1,1.35%,-1.42%,-0.35%,0.41%,-0.12%,2.89%,10.8%,1.39%,2.56%,-1.05%,5.36%,1.96%,3.07%,-1.46%,0.19%,0.37%,-0.05%,0.66%,1.73%,-0.06%
COc1cccc(-n2ncc3c(N/N=C/c4ccc(S(C)(=O)=O)cc4)ncnc32)c1,-2.35%,-3.49%,-3.25%,-0.57%,-0.87%,-0.21%,-1.31%,0.85%,4.83%,0.34%,4.26%,1.03%,3.52%,3.61%,4.85%,23.2%,34.2%,16.7%,23.9%,0.16%
COc1ccc(-c2nn3ncccc3c2-c2ccnc(Nc3cccc(C(F)(F)F)c3)n2)cc1,2.26%,-0.87%,-1.41%,1.58%,0.39%,7.94%,23.9%,1.45%,3.55%,0.72%,3.49%,1.29%,1.74%,2.53%,1.64%,1.88%,3.34%,0.77%,1.76%,-0.74%
COC(=O)c1ccc2c(c1)C(=Cc1cc(Br)c(O)c(Br)c1)C(=O)N2,-8.17%,1.31%,0.79%,4.54%,7.08%,8.04%,10.5%,1.62%,5.65%,-2.9%,3.71%,0.93%,5.08%,6.21%,22.2%,1.07%,5.73%,2.35%,19%,0.84%
N#Cc1c(NC(=O)c2ccccc2F)sc2c1CCCC2,-2.35%,-1.75%,0.7%,-1.29%,-0.76%,-0.73%,-1.26%,1.09%,2.84%,-2.32%,3.09%,1.13%,3.48%,-3.26%,-2.77%,-0.78%,-0.18%,-0.06%,2.26%,-0.36%
Nc1nccc(-c2c(-c3ccc(F)cc3)nn3cc(C(F)(F)F)ccc23)n1,1.3%,-1.79%,-1.22%,-0.92%,-1.14%,5.47%,19.9%,-0.24%,-0.05%,-0.09%,-0.99%,-0.15%,-0.03%,0.66%,-0.87%,1.92%,3.98%,0.49%,2.23%,-2.12%
Cc1ccc(C(=O)NC2CC2)cc1-c1ccc2[nH]ncc2c1,-2.38%,-3.53%,-2.34%,-2.72%,-1.94%,3.22%,18.7%,0.44%,2.83%,1.64%,5.49%,1.68%,3.83%,-4.14%,-5.86%,-1.37%,-1.19%,0.44%,1.35%,2.15%
COC(=O)Nc1nc2cc(Oc3ccc(NC(=O)Nc4cccc(Br)c4)cc3)ccc2[nH]1,2.38%,-0.32%,4.24%,1.26%,1.19%,4.95%,6.43%,1.41%,1.86%,3.56%,1.7%,0.25%,1.17%,2.93%,4.7%,4.77%,8.85%,1.96%,4.55%,-0.39%
O=C1Nc2ccc(-c3cccnc3)cc2C1=Cc1cc(Br)c(O)c(Br)c1,-6.21%,1.65%,0.92%,1.36%,1.49%,2.4%,2.92%,4.31%,9.1%,4.31%,6.43%,1.85%,3.53%,3.77%,10.4%,2.71%,12.7%,6.02%,36%,1.17%
CN1CCN(C(=O)c2ccc(NC(=O)Nc3ccc(N(C)c4ccnc(Nc5ccc(CS(C)(=O)=O)cc5)n4)cc3)cc2)CC1,2.64%,-0.43%,0.81%,0.81%,1.86%,2.24%,3.23%,1.73%,15.2%,2.96%,20.3%,2.48%,17.1%,0.8%,13.2%,2.8%,13.1%,5.75%,33.8%,0.98%
Cc1nc(-c2ccccc2)n2nc(NCCCN3CCOCC3)ncc12,1.62%,-0.46%,1.45%,1.25%,2.01%,1.51%,1.12%,0.92%,3%,0.93%,4.15%,1.2%,2.72%,1.4%,1.29%,2.43%,4.9%,1.85%,3.34%,-0.89%
